Several values for one entry are separate records, joined by “and”; a condition that tells them apart may be missing. Identical values can stand only once. Inconclusive results are not listed. A structure can be active in one record and inactive in another. Activity calls are given as the source filed them. The calls were made as follows, unless noted: active = hit-call score of the fitted dose curve at least 0.9, where 1 is the maximum; inactive = score below 0.9.

Assay [1] deals with Nuclear respiratory factor 1 (Homo sapiens) (UniProt Q16656). Put plainly: ATG_NRF1_CIS: Attagene CIS-FACTORIAL HepG2 Assay for human Nuclear Respiratory Factor 1 (NRF1) Orphan Gene (AID 2282987). The note with it: HepG2 NRF1 cis-element reporter, Attagene multiplex; actives raise or lower the signal. In outline:
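Reporter mRNA induction or loss in HepG2 cells after 24 h dosing; cis-regulated reporter constructs report endogenous transcription-factor activity. Quantified by RT-PCR/capillary electrophoresis fluorescence, DMSO-referenced.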

Assay [2] is described as follows: ATG_NFI_CIS: Attagene CIS-FACTORIAL HepG2 Assay for human Nuclear Factor I (NFI) (AID 2282989). The note with it: HepG2 cis-regulatory reporter, NFI response element transcription; actives raise or lower the signal. An outline of the steps:
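Transfected HepG2 liver cells, exposed 24 h, supplied total RNA for oligo(dT) reverse transcription and reporter-specific PCR. Labelled, HpaI-cut fragments were sized by capillary electrophoresis; DMSO set the baseline for bidirectional fitting.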

The target of assay [3] is Myc proto-oncogene protein (Homo sapiens) (UniProt P01106). Put plainly: ATG_Myc_CIS: Attagene CIS-FACTORIAL HepG2 Assay for human Myelocytomatosis (Myc) Proto-Oncogene Transcription Factor (AID 2282990). The note with it: HepG2, Attagene cis-reporter transcription factor activity; actives raise or lower the signal. In outline:
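Transiently transfected HepG2 cells bearing cis-promoter reporter units for endogenous transcription factors; 24 h exposure. Reporter mRNA measured by RT-PCR, 6-FAM primer extension, HpaI cut and capillary electrophoresis; bidirectional fit relative to DMSO.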

A short description of assay [4]: ATG_NF_kB_CIS: Attagene CIS-FACTORIAL HepG2 Assay for human Nuclear Factor Kappa B (NF-kB) (AID 2282991). The note with it: HepG2 Attagene cis-factorial NF-kB reporter mRNA; actives raise or lower the signal. An outline of the steps: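 DMSO served as negative control and baseline for bidirectional curve fitting. Transiently transfected HepG2 cells were dosed for 24 h, then reporter transcripts were measured by RT-PCR with capillary electrophoresis detection.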

Assay [5] can be described thus: ATG_NRF2_ARE_CIS: Attagene CIS-FACTORIAL HepG2 Assay for human Nuclear Factor Erythroid 2 Related Factor 2 (NFR2) response to Antioxidant Response Elements (ARE) (AID 2282992).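 As to AC50: reporter mRNA level measured by RT-PCR and capillary electrophoresis fluorescence.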 The settings on record: HepG2 Attagene ARE/NRF2 reporter, transcription factor activity; actives raise or lower the signal. In outline:
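Endogenous transcription factor activity in human liver HepG2 cells is tracked via a cis-element-driven reporter within a multiplexed set. mRNA induction is read by RT-PCR and capillary electrophoresis after 24 h, with DMSO as baseline.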

Assay [6] is described as follows: ATG_Oct_MLP_CIS: Attagene CIS-FACTORIAL HepG2 Assay for human Octamer-Binding Transcription Factor (Oct) (AID 2282993). The note with it: HepG2 Attagene cis-factorial Oct reporter, mRNA; actives raise or lower the signal. An outline of the steps: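 Using HepG2 cells bearing transfected cis-reporter constructs, mRNA induction was read after 24 h by fluorescent RT-PCR and capillary electrophoresis, with DMSO defining baseline for gain- or loss-of-signal fits.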

Assay [7] deals with Cellular tumor antigen p53 (Homo sapiens) (UniProt P04637). Briefly: ATG_p53_CIS: Attagene CIS-FACTORIAL HepG2 Assay for human p53 Transcription Factor (AID 2282994). The note with it: HepG2 p53 cis-element reporter, Attagene mRNA; actives raise or lower the signal. An outline of the steps: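 Steps: transfect HepG2 with multiplexed cis reporter constructs; dose chemicals 24 h; extract RNA, reverse-transcribe, PCR-amplify reporter sequences; FAM-label, HpaI-digest, resolve fragments by CE. Activity fitted both directions relative to DMSO.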
Chain of Cellular tumor antigen p53 (Homo sapiens) (P04637 whole entry, looked up, the tested form may be a part): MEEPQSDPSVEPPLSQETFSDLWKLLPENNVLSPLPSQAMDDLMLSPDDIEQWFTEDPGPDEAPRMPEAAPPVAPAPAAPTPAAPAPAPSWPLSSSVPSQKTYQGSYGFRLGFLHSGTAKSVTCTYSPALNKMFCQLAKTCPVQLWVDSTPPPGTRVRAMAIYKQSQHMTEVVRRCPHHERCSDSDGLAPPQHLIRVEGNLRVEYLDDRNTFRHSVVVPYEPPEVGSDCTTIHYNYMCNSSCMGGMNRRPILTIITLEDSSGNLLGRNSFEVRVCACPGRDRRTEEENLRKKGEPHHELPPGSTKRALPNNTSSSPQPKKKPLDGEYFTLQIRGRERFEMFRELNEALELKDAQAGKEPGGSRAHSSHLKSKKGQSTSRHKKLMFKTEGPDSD

Assay [8] deals with human Retinoic Acid Receptor beta (RARb), RARB (gene 5915) (UniProt P10826). Briefly: ATG_RARb_TRANS: Attagene TRANS-FACTORIAL HepG2 Assay for human Retinoic Acid Receptor beta (AID 2283004; active = hit-call score of the fitted dose curve at least 0.9, where 1 is the maximum). In outline: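 Induction of reporter mRNA from a chimeric RARb-Gal4 construct was measured by RT-PCR, FAM labelling, HpaI digestion and capillary electrophoresis. Measurements followed 24 h compound treatment of transiently transfected human HepG2 liver cells, with DMSO as baseline.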
Chain of human Retinoic Acid Receptor beta (RARb), RARB (gene 5915) (P10826 whole entry, looked up, the tested form may be a part): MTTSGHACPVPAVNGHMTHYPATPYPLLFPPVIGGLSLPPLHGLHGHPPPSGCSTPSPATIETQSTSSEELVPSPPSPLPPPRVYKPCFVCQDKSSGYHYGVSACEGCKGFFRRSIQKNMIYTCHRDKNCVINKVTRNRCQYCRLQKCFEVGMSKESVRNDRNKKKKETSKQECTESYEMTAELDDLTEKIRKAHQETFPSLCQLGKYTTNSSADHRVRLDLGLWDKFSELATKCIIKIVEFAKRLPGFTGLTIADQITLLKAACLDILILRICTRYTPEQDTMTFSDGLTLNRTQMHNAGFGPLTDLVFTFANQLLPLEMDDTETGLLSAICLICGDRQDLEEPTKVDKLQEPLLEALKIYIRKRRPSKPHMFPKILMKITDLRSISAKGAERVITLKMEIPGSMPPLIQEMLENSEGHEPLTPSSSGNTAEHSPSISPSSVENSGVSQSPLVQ

Assay [9] concerns the target Peroxisome proliferator-activated receptor gamma (Homo sapiens) (UniProt P37231). Put plainly: ATG_PPARg_TRANS: Attagene TRANS-FACTORIAL HepG2 Assay for human Peroxisome Proliferator-activated Receptor-gamma (PPARg) (AID 2283007; active = hit-call score of the fitted dose curve at least 0.9, where 1 is the maximum). In outline: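 Chimeric NR-Gal4 transactivation is measured in transiently transfected HepG2 cells by reporter mRNA induction at 24 h. Detection uses RT-PCR with fluorescent labelling and capillary electrophoresis; DMSO defines baseline.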

Assay [10] concerns the target Nuclear receptor subfamily 1 group I member 2 (Homo sapiens) (UniProt O75469). Briefly: ATG_PXR_TRANS: Attagene TRANS-FACTORIAL HepG2 Assay for human Pregnane X Receptor (PXR) (AID 2283008; active = hit-call score of the fitted dose curve at least 0.9, where 1 is the maximum). In outline: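 HepG2 transfected (FuGene 6) with GAL4-UAS reporter units + PXR-Gal4 chimera; dosed 24 h. Total RNA → oligo(dT) RT → PCR → 6-FAM primer extension → HpaI cut → CE. Gain-of-signal vs DMSO.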

The target in assay [11] is human Peroxisome Proliferator-activated Receptor alpha (PPARa), PPARA (gene 5465) (UniProt Q07869). Put plainly: ATG_PPARa_TRANS: Attagene TRANS-FACTORIAL HepG2 Assay for human Peroxisome Proliferator-activated Receptor alpha (PPARa) (AID 2283001; active = hit-call score of the fitted dose curve at least 0.9, where 1 is the maximum;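 as to AC50: potency for gain of reporter signal over DMSO so agonist or activator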). In outline:
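Transient HepG2 transfection, GAL4-UAS reporters, NR-Gal4 chimeras; 24 h compound exposure. Readout: reporter transcripts by RT-PCR, 6-FAM primer extension, HpaI digest, capillary electrophoresis. Positive direction vs DMSO baseline.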

In assay [12] the target is human Peroxisome Proliferator-activated Receptor delta (PPARd), PPARD (gene 5467) (UniProt Q03181). Briefly: ATG_PPARd_TRANS: Attagene TRANS-FACTORIAL HepG2 Assay for human Peroxisome Proliferator-activated Receptor delta (PPARd) (AID 2283002; active = hit-call score of the fitted dose curve at least 0.9, where 1 is the maximum). In outline: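 HepG2 cells transiently transfected with GAL4-UAS multiplexed reporter units driven by exogenous chimeric NR-GAL4 proteins; 24 h compound exposure. Reporter mRNA measured by RT-PCR, 6-FAM primer extension, HpaI digestion and capillary electrophoresis; gain of signal fitted relative to DMSO.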
Chain of human Peroxisome Proliferator-activated Receptor delta (PPARd), PPARD (gene 5467) (Q03181 whole entry, looked up, the tested form may be a part): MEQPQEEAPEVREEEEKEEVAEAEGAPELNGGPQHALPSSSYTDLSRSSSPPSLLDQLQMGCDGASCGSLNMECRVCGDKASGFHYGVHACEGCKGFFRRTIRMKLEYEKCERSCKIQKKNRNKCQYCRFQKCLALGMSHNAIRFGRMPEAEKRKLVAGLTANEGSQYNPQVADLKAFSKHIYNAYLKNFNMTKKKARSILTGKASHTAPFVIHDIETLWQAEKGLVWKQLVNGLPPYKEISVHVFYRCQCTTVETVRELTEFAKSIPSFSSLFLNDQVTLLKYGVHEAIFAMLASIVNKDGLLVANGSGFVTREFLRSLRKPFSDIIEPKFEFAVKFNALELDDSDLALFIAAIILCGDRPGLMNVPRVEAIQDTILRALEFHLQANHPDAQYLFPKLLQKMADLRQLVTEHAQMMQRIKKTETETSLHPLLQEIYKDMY

In assay [13] the target is human Retinoic Acid Receptor gamma (RARg), RARG (gene 5916) (UniProt P13631). Put plainly: ATG_RARg_TRANS: Attagene TRANS-FACTORIAL HepG2 Assay for human Retinoic Acid Receptor gamma (RARg) (AID 2283009; active = hit-call score of the fitted dose curve at least 0.9, where 1 is the maximum). An outline of the steps: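 Readout: reporter transcript levels via RT-PCR, 6-FAM primer-extension labelling, HpaI digestion and capillary electrophoresis. Cells: HepG2 carrying transfected RARg-GAL4 chimera plus UAS reporter set. Dosing 24 h; DMSO negative control.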
Chain of human Retinoic Acid Receptor gamma (RARg), RARG (gene 5916) (P13631 whole entry, looked up, the tested form may be a part): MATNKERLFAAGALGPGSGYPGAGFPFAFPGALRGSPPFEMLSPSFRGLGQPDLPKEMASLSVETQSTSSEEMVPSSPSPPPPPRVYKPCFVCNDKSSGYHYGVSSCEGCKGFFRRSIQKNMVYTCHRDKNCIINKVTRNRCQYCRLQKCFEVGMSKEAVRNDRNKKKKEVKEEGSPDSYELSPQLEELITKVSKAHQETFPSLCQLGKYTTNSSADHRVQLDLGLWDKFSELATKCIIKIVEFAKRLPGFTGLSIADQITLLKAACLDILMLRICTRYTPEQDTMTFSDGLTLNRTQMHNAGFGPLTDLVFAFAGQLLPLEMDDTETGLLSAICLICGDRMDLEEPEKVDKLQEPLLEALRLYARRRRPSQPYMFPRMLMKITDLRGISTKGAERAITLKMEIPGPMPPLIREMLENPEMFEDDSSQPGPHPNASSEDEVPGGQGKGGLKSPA

The target of assay [14] is Retinoic acid receptor alpha (Homo sapiens) (UniProt P10276). Put plainly: ATG_RARa_TRANS: Attagene TRANS-FACTORIAL HepG2 Assay for human Retinoic Acid Receptor alpha (RARa) (AID 2283005; active = hit-call score of the fitted dose curve at least 0.9, where 1 is the maximum). In outline: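 HepG2 transiently transfected with multiplex GAL4-UAS reporter units including a human RARa–GAL4 chimera; 24 h compound exposure. Reporter mRNA quantified by RT-PCR, 6-FAM labeling and capillary electrophoresis; gain of signal versus DMSO.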
Chain of Retinoic acid receptor alpha (Homo sapiens) (P10276 whole entry, looked up, the tested form may be a part): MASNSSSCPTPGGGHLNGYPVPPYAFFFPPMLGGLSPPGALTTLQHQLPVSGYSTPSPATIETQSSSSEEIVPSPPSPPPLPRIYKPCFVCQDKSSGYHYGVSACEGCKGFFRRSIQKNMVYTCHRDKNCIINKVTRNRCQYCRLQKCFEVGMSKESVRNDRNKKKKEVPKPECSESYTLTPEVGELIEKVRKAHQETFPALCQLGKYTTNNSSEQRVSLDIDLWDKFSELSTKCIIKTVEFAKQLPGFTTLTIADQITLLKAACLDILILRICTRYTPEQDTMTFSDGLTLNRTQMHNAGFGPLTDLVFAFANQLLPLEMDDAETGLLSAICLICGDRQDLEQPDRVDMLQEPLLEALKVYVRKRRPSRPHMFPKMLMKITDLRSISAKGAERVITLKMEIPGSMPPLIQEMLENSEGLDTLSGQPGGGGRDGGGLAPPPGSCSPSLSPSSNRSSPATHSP

A short description of assay [15]: BSK_3C_TissueFactor: BioMAP Diversity Plus: 3C Assay for Tissue Factor Biomarker Activity (AID 2282997). The note with it: BioMAP 3C HUVEC, tissue factor biomarker readout; actives raise or lower the signal. An outline of the steps: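 Tissue factor on primary human umbilical vein endothelium was read by ELISA 24 h after dosing, gain or loss relative to DMSO. Cytotoxicity ran alongside via SRB (0.1%, TCA-fixed, 560 nm).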

Assay [16] can be described thus: BSK_3C_uPAR: BioMAP Diversity Plus: 3C Assay for Urokinase-type plasminogen activator receptor (uPAR) Biomarker Activity (AID 2282998). The settings on record: BioMAP 3C HUVEC, uPAR biomarker ELISA; actives raise or lower the signal. An outline of the steps: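 In this endothelial cell-based assay, human umbilical vein primary cells were treated with chemicals and harvested at 24 h. uPAR was quantified using ELISA, with gains or losses fitted relative to DMSO controls.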
On the technique in general: ELISA stands for enzyme-linked immunosorbent assay.

The nature of assay [17]: BSK_3C_VCAM1: BioMAP Diversity Plus: 3C Assay for Vascular cell adhesion molecule 1 (VCAM1) Biomarker Activity (AID 2282999). The settings on record: BioMAP 3C HUVEC, VCAM1 ELISA, cytokine-stimulated; actives raise or lower the signal. In outline: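 HUVEC primary cells, 24 h compound exposure; VCAM-1 by ELISA; gain/loss of signal fitted bidirectionally vs DMSO baseline.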

The nature of assay [18]: BSK_4H_Eotaxin3: BioMAP Diversity Plus: 4H Assay for Eotaxin 3 Biomarker Activity (AID 2283000).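 As to outcome: CCL26 protein level quantified by ELISA in parallel with SRB cytotoxicity check.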 The settings on record: primary human endothelial cells (HUVEC); actives raise or lower the signal. An outline of the steps:
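Human umbilical vein endothelial cells (BSK_4H system) dosed with test chemical; Eotaxin-3 (CCL26) measured by ELISA 24 h after dosing. Bidirectional curve fitting relative to DMSO negative control as baseline.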

Read-out in assay [19]: Intercellular Adhesion Molecule 1 (ICAM1), ICAM1 (gene 3383)
Briefly: BSK_3C_ICAM1: BioMAP Diversity Plus: 3C Assay for Intercellular Adhesion Molecule 1 (ICAM1) Biomarker Activity (AID 2283003). The note with it: primary human endothelial cells (HUVEC); actives raise or lower the signal. In outline: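 ELISA read-out of ICAM-1; HUVEC (primary human), 3C system, 24 h post-dosing; bidirectional fit vs DMSO baseline.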

The nature of assay [20]: BSK_3C_Proliferation: Cell Proliferation Assessment in the BioMAP Diversity Plus: 3C Assay (AID 2283006).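 As to AC50: potency may reflect either rise or fall in cell number versus DMSO.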 The settings on record: primary human endothelial cells (HUVEC). In outline:
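HUVEC, sub-confluent; 48 h chemical exposure; 10% TCA fix, 0.1% SRB stain, A560 total protein. Gain or loss of signal fitted both directions vs DMSO control.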

Chain of human Peroxisome Proliferator-activated Receptor alpha (PPARa), PPARA (gene 5465) (Q07869 whole entry, looked up, the tested form may be a part): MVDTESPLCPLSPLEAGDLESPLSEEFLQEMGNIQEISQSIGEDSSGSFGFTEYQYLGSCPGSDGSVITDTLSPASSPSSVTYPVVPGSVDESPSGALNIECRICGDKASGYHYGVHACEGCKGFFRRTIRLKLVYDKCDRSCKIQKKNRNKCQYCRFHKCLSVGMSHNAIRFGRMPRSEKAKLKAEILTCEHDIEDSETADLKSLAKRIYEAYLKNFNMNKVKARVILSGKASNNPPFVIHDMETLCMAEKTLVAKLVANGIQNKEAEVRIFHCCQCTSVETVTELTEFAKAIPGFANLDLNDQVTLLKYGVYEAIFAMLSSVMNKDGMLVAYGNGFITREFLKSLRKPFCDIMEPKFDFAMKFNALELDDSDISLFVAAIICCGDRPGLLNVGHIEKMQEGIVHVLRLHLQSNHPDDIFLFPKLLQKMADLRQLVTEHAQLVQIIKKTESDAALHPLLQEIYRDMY
Chain of Peroxisome proliferator-activated receptor gamma (Homo sapiens) (P37231 whole entry, looked up, the tested form may be a part): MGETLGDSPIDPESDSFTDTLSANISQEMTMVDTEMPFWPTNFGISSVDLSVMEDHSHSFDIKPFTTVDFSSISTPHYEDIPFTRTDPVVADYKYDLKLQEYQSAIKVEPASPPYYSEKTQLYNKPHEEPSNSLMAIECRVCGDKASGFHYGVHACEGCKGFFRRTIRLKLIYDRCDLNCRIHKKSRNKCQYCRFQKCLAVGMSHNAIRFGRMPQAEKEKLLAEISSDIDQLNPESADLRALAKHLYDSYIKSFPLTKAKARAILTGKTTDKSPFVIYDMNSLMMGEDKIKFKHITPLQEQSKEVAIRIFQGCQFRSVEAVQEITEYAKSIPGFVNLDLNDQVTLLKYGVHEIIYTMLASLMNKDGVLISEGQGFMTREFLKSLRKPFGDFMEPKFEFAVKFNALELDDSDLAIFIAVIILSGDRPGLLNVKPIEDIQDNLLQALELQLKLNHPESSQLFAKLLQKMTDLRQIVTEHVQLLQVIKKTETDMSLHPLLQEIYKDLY
Chain of Myc proto-oncogene protein (Homo sapiens) (P01106 whole entry, looked up): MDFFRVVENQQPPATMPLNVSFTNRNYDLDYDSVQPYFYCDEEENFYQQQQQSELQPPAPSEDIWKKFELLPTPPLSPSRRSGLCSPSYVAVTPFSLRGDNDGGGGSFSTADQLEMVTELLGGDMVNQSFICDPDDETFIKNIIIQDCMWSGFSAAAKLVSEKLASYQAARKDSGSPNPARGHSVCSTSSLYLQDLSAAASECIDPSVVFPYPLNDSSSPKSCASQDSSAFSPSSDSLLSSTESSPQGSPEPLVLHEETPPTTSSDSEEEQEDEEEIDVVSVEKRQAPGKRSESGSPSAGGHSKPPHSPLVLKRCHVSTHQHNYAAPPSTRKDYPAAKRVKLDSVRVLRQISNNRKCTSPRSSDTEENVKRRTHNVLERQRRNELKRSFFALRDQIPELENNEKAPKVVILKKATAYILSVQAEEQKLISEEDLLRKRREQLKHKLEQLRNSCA
Chain of Nuclear respiratory factor 1 (Homo sapiens) (Q16656 whole entry, looked up): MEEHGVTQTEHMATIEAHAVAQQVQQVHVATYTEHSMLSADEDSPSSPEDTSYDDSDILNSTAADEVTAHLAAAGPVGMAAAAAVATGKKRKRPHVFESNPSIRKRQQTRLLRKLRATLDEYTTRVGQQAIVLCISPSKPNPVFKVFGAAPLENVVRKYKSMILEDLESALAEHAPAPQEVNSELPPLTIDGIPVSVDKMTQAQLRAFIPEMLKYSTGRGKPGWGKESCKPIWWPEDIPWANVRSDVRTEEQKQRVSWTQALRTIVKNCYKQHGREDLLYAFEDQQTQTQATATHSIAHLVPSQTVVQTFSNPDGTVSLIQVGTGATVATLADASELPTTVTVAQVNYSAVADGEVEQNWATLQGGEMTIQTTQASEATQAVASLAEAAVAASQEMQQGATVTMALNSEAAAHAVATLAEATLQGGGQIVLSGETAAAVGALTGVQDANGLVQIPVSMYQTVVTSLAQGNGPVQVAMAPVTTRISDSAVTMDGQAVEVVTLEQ
Chain of Nuclear receptor subfamily 1 group I member 2 (Homo sapiens) (O75469 whole entry, looked up, the tested form may be a part): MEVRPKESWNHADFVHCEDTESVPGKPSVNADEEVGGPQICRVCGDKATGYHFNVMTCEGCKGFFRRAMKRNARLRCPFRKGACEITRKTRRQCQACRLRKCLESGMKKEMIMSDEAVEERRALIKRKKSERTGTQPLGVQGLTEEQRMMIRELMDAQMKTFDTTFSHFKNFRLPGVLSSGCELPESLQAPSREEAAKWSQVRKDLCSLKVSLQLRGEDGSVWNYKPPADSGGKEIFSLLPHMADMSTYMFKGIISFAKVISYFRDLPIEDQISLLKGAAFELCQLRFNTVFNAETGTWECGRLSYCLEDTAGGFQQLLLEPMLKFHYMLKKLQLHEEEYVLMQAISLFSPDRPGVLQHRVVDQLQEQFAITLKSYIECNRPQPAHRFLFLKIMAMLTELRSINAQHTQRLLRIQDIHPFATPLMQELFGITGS

For the compound `Cc1cccc(C)n1`, the outcome in assay [1], in assay [2], in assay [3], in assay [4], in [5] and in [6] was inactive. In addition, the compound was classed as inactive in [7], in assay [8], in [9] and in [10].
For the compound `CC(C)Nc1ccc(NC(C)C)c2c1C(=O)c1ccccc1C2=O`, the result in [1], in assay [2], in assay [3], in assay [4], in [6] and in assay [7] was inactive. Further, the result in assay [11], in [12], in [8], in [9] and in assay [13] was inactive. In addition, the AC50 (in general, the concentration giving half of the maximal activity seen) was 2.85 µM (active) in [5] and 0.16 µM (active) in [10].
For `CC(=O)C=O`, the compound was classed as inactive in assay [1], in assay [2], in [3], in [4], in assay [5] and in assay [6]. Also, the compound was called inactive in assay [7], in assay [11], in [14] and in assay [10].
For the compound `Cc1cc(=O)[nH]c(C(C)C)n1`, the call in assay [1], in [2], in assay [3], in [4], in assay [5] and in assay [6] was inactive. The compound was classed as inactive in assay [7], in assay [11], in [12], in assay [10] and in [13].
For the compound `NS(=O)(=O)C(F)(F)C(F)(F)C(F)(F)C(F)(F)C(F)(F)C(F)(F)F`, the compound was classed as inactive in assay [1], in assay [2], in assay [3], in assay [4], in [5] and in assay [6]. The outcome in assay [15], in [16], in [17], in assay [12], in assay [19] and in assay [8] was inactive. Besides, the compound was called inactive in assay [10] and in assay [13]. The concentration at half-maximal activity (AC50) is 19.6 µM (active) in assay [16]; 46.4 µM (active) and 20.3 µM (active) in [18]; 28.2 µM (active) in assay [11]; 28.9 µM (active) and 49.6 µM (active) in assay [20]; 50.5 µM (active) in assay [9].
On to `CN(C(=O)C(F)(F)C(F)(F)C(F)(F)F)[Si](C)(C)C`, for which the call in assay [1], in [2], in [3], in [4], in assay [5] and in [6] was inactive. Further, the result in assay [15], in [16], in assay [17], in assay [18], in assay [11] and in [12] was inactive. Also, the outcome in assay [19], in [14], in [20], in assay [9] and in assay [10] was inactive.
Take `CC(O)C#CC(C)O` (stereo not drawn): the AC50 is 143 µM (active) in assay [1]; 127 µM (active) in assay [2]; 53.3 µM (active) in assay [3]; 84 µM (active) in assay [4]; 24.9 µM (active) in assay [5]; 167 µM (active) in assay [7]. The AC50 in [9] is 41.1 µM (active). Besides, the result in [6], in [11], in assay [12], in [8], in [14] and in assay [10] was inactive. Further, the compound was classed as inactive in assay [13].
For the compound `OCCCCl`, the compound was called inactive in [1], in assay [2], in [3], in assay [4], in assay [5] and in [6]. Moreover, the compound was classed as inactive in assay [7], in [12], in assay [8], in [14] and in assay [10].
For `CO[Si](CCCOCC1CO1)(OC)OC` (stereo not drawn), the result in [1], in [2], in assay [3], in assay [4], in assay [6] and in assay [7] was inactive. The result in assay [12] was inactive. The AC50 in assay [5] was 73.2 µM (active).

Values taken from PubChem BioAssay (EPA / NIEHS).
